SMILES strings stand for the structures. Several values for one entry are separate records, joined by “and”; a condition that tells them apart may be missing. Equal entries are not always repeated. Records with an inconclusive call do not appear. Entries that show only a call come without a potency. Where a structure was tested more than once in an assay, its records may differ in their call. Activity calls are given as the source filed them. Calls follow the shape of the dose curve; as a rule, active = well fitted activation curve with a large enough effect; inconclusive = small, poorly fitted or top-dose-only effect; inactive = flat fitted curve, though single readings scatter.
Potency is read from the fitted curve at half-maximal effect.

Sequence of Pyruvate kinase PKM (Homo sapiens) (P14618 whole entry, looked up, canonical isoform): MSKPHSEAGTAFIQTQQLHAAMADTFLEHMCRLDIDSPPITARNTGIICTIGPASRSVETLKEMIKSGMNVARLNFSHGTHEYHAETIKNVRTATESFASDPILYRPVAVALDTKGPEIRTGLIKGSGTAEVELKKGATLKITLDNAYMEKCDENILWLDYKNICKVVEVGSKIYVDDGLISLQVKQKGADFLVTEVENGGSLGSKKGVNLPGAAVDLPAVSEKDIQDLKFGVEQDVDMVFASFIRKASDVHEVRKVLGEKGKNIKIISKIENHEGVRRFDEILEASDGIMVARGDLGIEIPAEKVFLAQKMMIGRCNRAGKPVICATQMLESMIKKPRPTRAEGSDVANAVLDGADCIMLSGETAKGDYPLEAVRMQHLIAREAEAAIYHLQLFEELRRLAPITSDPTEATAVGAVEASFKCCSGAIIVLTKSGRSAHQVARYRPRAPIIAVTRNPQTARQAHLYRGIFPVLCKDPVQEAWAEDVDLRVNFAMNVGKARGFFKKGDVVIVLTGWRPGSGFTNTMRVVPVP

This assay concerns the target Pyruvate kinase PKM (Homo sapiens) (UniProt P14618). In words: Confirmation Concentration-Response Assay for Activators of Human Muscle isoform 2 Pyruvate Kinase: for Probe SAR. Also: nearly all actives have a fitted effect of over 60% in size. As to conditions: purified PKM2, ATP generation, Kinase-Glo luminescence; series mostly up to 57.5 µM. In outline:
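Purified hPK-M2 at 0.1 nM final converted ADP (0.1 mM) and PEP (0.5 mM) to ATP over 1 hour at room temperature in imidazole buffer, pH 7.2. ATP formed was measured by Kinase-Glo luminescence, normalized to no-enzyme and uninhibited controls.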
Turning to `N#Cc1ccccc1OC1=NS(=O)(=O)c2ccccc21`, the Potency result was “inactive”.

On to `CN(C)c1cccc(S(=O)(=O)N2CCCN(S(=O)(=O)c3ccc4c(c3)OCCO4)CC2)c1`, for which the Potency is 163 nM (active).

`Cc1ccn2c(NCc3ccco3)c(-c3ccccc3)nc2c1`: the Potency entry was “inactive”.

Regarding `Cc1ccc(NS(=O)(=O)c2cc3c(cc2F)NC(=O)CC3)cc1C`, the Potency was 730 nM (active).

For the molecule `COc1ccc(-c2sc(N)nc2-c2ccccc2)cc1`, the Potency entry was “inactive”.

For the molecule `Cc1cccc(NS(=O)(=O)c2ccc3c(c2)CCC(=O)N3)c1`, the Potency was 1830 nM (active).

As for `COc1ccc(-c2nc3cccc(C)n3c2Nc2ccc(C)cc2)cc1`, the Potency entry was “inactive”.

With `Cc1ccc(NS(=O)(=O)c2cc3c(cc2Cl)NC(=O)CO3)cc1C`, the Potency was 410 nM (active).

Take `Fc1ccccc1-c1ccc(-c2nc3ccc(Cl)cn3c2Nc2ccc(Cl)cc2)o1`: the Potency result is “inactive”.

As for `Cc1ccc(NS(=O)(=O)c2ccc3ccccc3c2)cc1C`, the Potency was 41100 nM (active).

In the case of `COc1ccc(NS(=O)(=O)c2ccccc2C(=O)O)cc1`, the Potency entry was “inactive”.

`COc1ccc(NS(=O)(=O)c2ccccc2)cc1NS(=O)(=O)c1ccccc1`: the Potency entry was “inactive”.

As to `Cc1ccccc1Nc1c(-c2ccc(Cl)s2)nc2ccccn12`, the Potency entry was “inactive”.

Take `O=S1(=O)N=C(Oc2ccc(Br)cc2)c2ccccc21`: the Potency entry was “inactive”.

Turning to `O=S1(=O)N=C(Oc2ccccc2-c2ccccc2)c2ccccc21`, the Potency result was “inactive”.

As for `Cc1ccc(-c2nc3ccccn3c2Nc2ccc(F)cc2)o1`, the Potency result is “inactive”.

For `O=C1CCc2cc(S(=O)(=O)Nc3cccc(Br)c3)ccc2N1`, the Potency was 259 nM (active).

For `O=C1c2ccccc2C(=O)N1c1cccc2ccncc12`, the Potency entry is “inactive”.

Turning to `CCCCN1C(=O)c2ccccc2C1=O`, the Potency entry was “inactive”.

As for `Cc1cc2c(s1)c1cnn(Cc3c(Cl)ccc(C)c3F)c(=O)c1n2C`, the Potency is 1260 nM (active).

Take `O=C1CCc2cc(S(=O)(=O)Nc3ccncc3)ccc2N1`: the Potency entry is “inactive”.

`O=C1c2ccccc2C(=O)N1c1ccc(O)cc1`: the Potency entry is “inactive”.

As for `Cc1cc2c(s1)c1cnn(Cc3ccccc3F)c(=O)c1n2C`, the Potency result was “inactive and 231 nM (active)”.

On to `O=C1c2ccccc2C(=O)N1c1cccc2cccnc12`, for which the Potency result is “inactive”.

Turning to `Cc1cc(NS(=O)(=O)c2ccc3c(c2)CCC(=O)N3)ccc1F`, the Potency was 461 nM (active).

Consider `Cc1ccc(-c2nc3cnccn3c2Nc2ccc(C(C)C)cc2)o1`, for which the Potency entry was “inactive”.

As to `O=C1CCc2cc(S(=O)(=O)Nc3ccc(Cl)cc3)ccc2N1`, the Potency is 2060 nM (active).

Turning to `Cc1ccc(Nc2c(-c3ccc(C)o3)nc3ccccn23)cc1`, the Potency entry is “inactive”.

For `Nc1cccc(S(=O)(=O)N2CCN(S(=O)(=O)c3c(F)cccc3F)CC2)c1`, the Potency is 130 nM (active).

With `Cc1ccc(NS(=O)(=O)c2cc3c(cc2/C=C/c2ccccc2)NC(=O)CO3)cc1C`, the Potency entry was “inactive”.

In the case of `COc1cc(F)c(S(=O)(=O)N2CCN(S(=O)(=O)c3cccc(NC(C)=O)c3)CC2)c(F)c1`, the Potency is 3260 nM (active).

With `O=C1c2ccccc2C(=O)N1c1noc2ccccc12`, the Potency result was “inactive”.

In the case of `COc1cc(F)c(S(=O)(=O)N2CCN(S(=O)(=O)c3ccc(NC(C)=O)cc3)CC2)c(F)c1`, the Potency is 13000 nM (active).

With `O=S1(=O)N=C(Oc2ccccc2F)c2ccccc21`, the Potency result is “inactive”.

Turning to `Cc1ccc(Nc2c(-c3ccsc3)nc3cccc(C)n23)cc1`, the Potency result was “inactive”.

With `O=C1c2ccccc2C(=O)N1c1ncccc1O`, the Potency result was “inactive”.

With `COc1cc(F)c(S(=O)(=O)N2CCCN(S(=O)(=O)c3ccc4c(c3)OCCO4)CC2)c(F)c1`, the Potency is 58 nM (active).

For the origin of these results see PubChem BioAssay AID2533 (National Center for Advancing Translational Sciences (NCATS), 2010).
